Source: PubChem
HT1080 IDH1KD tx: qHTS for induction of synthetic lethality in tumor cells producing 2HG: qHTS for the HT-1080-IDH1KD cell line | AID 686971, 2013 | Potency, µM (titrated, usually from 46.1 µM), without a hit: top-dose activity, negative = toxicity, actives largely listed as cytotoxic | HT-1080 IDH1 knockdown viability, ATP luminescence, 48 h | 2% of 360,000 active;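 further: potency means the concentration at half of the fitted maximal effect; 0% = DMSO wells and -100% = cell-free medium wells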
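HT-1080-IDH1KD cells (IDH1 knocked down), 750/well in RPMI with 5% FBS, treated with compound 48 h at 37 degrees C. Viability by CellTiter-Glo luminescence, normalised to DMSO and no-cell wells; concentration-response curves classed.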
ALOX12 inh: Primary qHTS assay for inhibitors of human arachidonate 12S-lipoxygenase (ALOX12): Round 2; Potency, µM (titrated, usually from 108 µM), inactives show at the top dose activity change, negative = inhibition, most hits filed as inhibitors; AID 1671190, 2021; purified 12hLO, xylenol orange hydroperoxide absorbance; Polyunsaturated fatty acid lipoxygenase ALOX12 (Homo sapiens), P18054; 1.1% of 580,000 active; further: potency means the concentration at half of the fitted maximal effect
Target sequence (P18054 whole entry, looked up): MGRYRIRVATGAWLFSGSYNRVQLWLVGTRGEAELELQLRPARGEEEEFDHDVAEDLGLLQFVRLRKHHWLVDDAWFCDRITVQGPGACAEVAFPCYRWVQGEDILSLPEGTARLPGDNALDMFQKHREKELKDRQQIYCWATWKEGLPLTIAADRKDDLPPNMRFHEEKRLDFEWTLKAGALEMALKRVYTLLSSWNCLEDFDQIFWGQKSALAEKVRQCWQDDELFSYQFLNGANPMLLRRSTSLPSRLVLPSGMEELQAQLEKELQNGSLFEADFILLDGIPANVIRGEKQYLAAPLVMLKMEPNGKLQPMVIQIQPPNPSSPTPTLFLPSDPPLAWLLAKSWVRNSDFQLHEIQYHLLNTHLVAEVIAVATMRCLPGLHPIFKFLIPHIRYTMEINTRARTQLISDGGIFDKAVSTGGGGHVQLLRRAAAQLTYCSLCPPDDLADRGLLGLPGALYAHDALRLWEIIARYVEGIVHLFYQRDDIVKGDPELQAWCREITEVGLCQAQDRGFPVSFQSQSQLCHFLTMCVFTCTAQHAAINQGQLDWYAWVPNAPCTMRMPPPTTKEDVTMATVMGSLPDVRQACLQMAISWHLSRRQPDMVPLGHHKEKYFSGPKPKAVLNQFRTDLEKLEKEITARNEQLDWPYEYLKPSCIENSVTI
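Purified human 12hLO at 150 nM in 25 mM Hepes, 0.01% Triton X-100, pH 7.0, preincubated 15 min at room temperature with compound. Reaction started with 40 uM arachidonic acid, 30 min at room temperature. Hydroperoxide measured by Fe-xylenol orange, 573/405 nm absorbance ratio.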
DT40 TDP1 no CPT: qHTS for Inhibitors of human tyrosyl-DNA phosphodiesterase 1 (TDP1): qHTS in cells in absence of CPT. DT40 Tdp1-/- hTDP1 cells, no CPT, ATP luminescence, 48 h. AID 686978, 2013. Potency, µM (highest dose often 46.2 µM), inactives show at the highest dose activity change, negative = growth inhibition, usual class: inhibitors. 15% of 420,000 active; further: potency means the concentration at half of the fitted maximal effect; nearly all actives have a fitted effect of over 55% in size
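No-CPT arm: Tdp1-/-;hTDP1 DT40 cells (400/well) plus compounds, incubated ≥48 hr at 37 °C. Readout CellTiter-Glo luminescence.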
HT1080NT lethal: qHTS for induction of synthetic lethality in tumor cells producing 2HG: qHTS for the HT-1080-NT fibrosarcoma cell line. HT-1080-NT fibrosarcoma viability, CellTiter-Glo ATP luminescence, 48 h. Potency, µM (titrated, usually from 46.1 µM), without a hit: at the top dose activity, negative = less viability, hits mostly cytotoxic. 1.6% of 360,000 active. AID 686970, 2013;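 further: NT is the 2HG producing partner of a matched IDH1 knockdown line; potency means the concentration at half of the fitted maximal effect; 0% = DMSO-treated cells and -100% = media-only wells without cells; nearly all actives have a fitted effect of over 55% in size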
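Toxicity toward the 2HG-producing NT line was scored as %Activity, normalised to DMSO and no-cell wells, from CellTiter-Glo luminescence after 48 hours' treatment.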
TDP1 cell CPT: qHTS for Inhibitors of human tyrosyl-DNA phosphodiesterase 1 (TDP1): qHTS in cells in presence of CPT; Potency, µM (series often up to 46.2 µM), inactives show top-dose activity change, negative = growth inhibition, actives largely listed as inhibitors; chicken DT40 Tdp1-/-;hTDP1 cells + 20 nM CPT, ATP luminescence, 48 h; 12% of 420,000 active; further: potency means the concentration at half of the fitted maximal effect; nearly all actives have a fitted effect of over 55% in size
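Cell growth measured by CellTiter-Glo luminescence after a minimum 48 h, 37 C compound exposure with 20 nM CPT in Tdp1-knockout DT40 cells stably expressing hTDP1, seeded 400/well; qHTS titration format.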
IL-1B inflam inh: qHTS for Inhibitors of Inflammasome Signaling: IL-1-beta AlphaLISA Primary Screen; THP-1 LPS/ATP IL-1B secretion, AlphaLISA, 16 h; stronger effect = lower value; activity change, % at 57.5 µM; 4.7% of 360,000 active; in the data active means activity change below about -50%; inconclusive means mostly about -30% to -49%
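Secreted IL-1B measured by AlphaLISA bead assay after 16 h compound exposure of THP-1 cells; compounds (final up to 57.5 uM) added 1 h before LPS (250 ng/mL) and ATP (1.25 mM) stimulation; lower signal means less secretion.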
Starred values were filed as active, the others as inactive; i = inactive; ? = inconclusive; nt = no result given. Only a selection was taken, and hits are over-represented in it overall. Unless noted, the call rests on the fitted dose curve; in most records, active means well fitted curve in the direction sought with a large enough effect; inconclusive means small, poorly fitted or top-dose-only effect, or another doubt; inactive means no such curve, though single readings can be large; an effect the other way counts as inactive or inconclusive. Unless noted, on the % scale 0 is the no-effect control and ±100 the full control effect.

SMILES | HT1080 IDH1KD tx | ALOX12 inh | DT40 TDP1 no CPT | HT1080NT lethal | TDP1 cell CPT | IL-1B inflam inh
O=C1NC(Cc2ccc(O)cc2)c2nc3cc(F)ccc3c(=O)n2-c2ncccc21 (stereo not drawn) | -0.1% | -1.2% | -7.4% | -14.7% | 0.1% | 5.1
Cc1c(O)ccc(/C=N/Nc2nc(-c3cccnc3)nc3ccccc23)c1O | ? | 13.7% | 3.66µM* | 17.8µM* | 5.17µM* | -19.4
Cn1nc(C(=O)Nc2cccc3cnccc23)c2ccccc2c1=O | nt | -26.8% | nt | nt | nt | nt
Cc1cc(C(=O)N[C@@H]2CN(Cc3ccccc3)C[C@H]2CN(C)C)n(C)n1 | nt | -7.3% | nt | nt | nt | nt
O=C(CCc1ccccc1)NC1(Cc2ccccc2)CCN(CCCc2ccccc2)C1=O (stereo not drawn) | ? | 2.5% | 8.2µM* | ? | 16.4µM* | -14.8
Cc1c(C(=O)N2CCCC2)oc2c1-c1nn(CC(=O)NCc3ccccc3F)cc1CC2 | nt | -21.6% | ? | nt | ? | nt
CN(C)c1cccc(C(=O)N2CCN(C(=O)c3nnn4c3COC(c3ccc(Cl)cc3)C4)CC2)c1 (stereo not drawn) | nt | 42.4% | nt | nt | nt | nt
O=C(/C=C/c1ccccc1)NC(=S)Nc1ccc(N2CCOCC2)cc1 | ? | -5.7% | -29.5% | 7.94µM* | ? | -21.6
O=C(Cc1n[nH]c(=O)c2ccccc12)NCCN1CCCCCC1=O | nt | 11.6% | nt | nt | nt | nt
CSc1ccc(/C=N/Nc2ccc(F)cc2F)cc1 | nt | 1.78µM* | nt | nt | nt | nt
CCCCc1ccc(-c2csc(-c3nc(-c4ccc(CC)cc4)c(C)s3)n2)cc1 | nt | 16.5% | nt | nt | nt | nt
CCCCN1C(=O)C(O)=C(C(C)=O)C1c1ccccc1 (stereo not drawn) | 11.2% | nt | -25.3% | -1.1% | -3.7% | 2.7
COc1cccc(CN2CCC2(C)C(=O)NCc2cccc(C(F)(F)F)c2)c1OC (stereo not drawn) | ? | -0.7% | 13µM* | ? | 13µM* | -1.2
CC1CCCCN1C(=O)c1cnn2c1NC(=C1CC1)C=C2C(F)F (stereo not drawn) | 1.4% | nt | ? | 6.6% | 10.1% | nt
COc1cccc(C(=O)Nc2cccc(-c3nnc(-c4ccccc4)o3)c2)c1 | -9.2% | 130.5% | 18.4µM* | -1.8% | ? | 104.4
Cc1cccn2c(=O)c3cc(C(=O)NC4CCCCC4)c(=N)n(Cc4ccc(F)cc4)c3nc12 | -8.3% | 0.9% | 14.6µM* | -3.4% | 8.2µM* | 92.1
O=C(CCc1ncc(-c2ccc(F)cc2F)o1)Nc1ccncc1 | nt | 12.9% | nt | nt | nt | nt
C=CCN=c1scc(-c2ccc(F)cc2)n1/N=C/c1ccccn1 | ? | -11.4% | 2.59µM* | -0.5% | 2.59µM* | ?
CC1(C)C2CCC1(C)C(SC(=N)N)C2 (stereo not drawn) | -13.1% | -1.8% | ? | -6.1% | 20.6µM* | -82.4*
CCOC(=O)[C@]12CCCC=C1N(Cc1ccccc1)C(=O)[C@H](CC(=O)NCc1cccs1)C2 | -8.1% | -22.3% | -26.0% | -3.9% | -5.1% | -10.2
Cc1nn(-c2ncnc3nc[nH]c23)c2c1C(c1c(F)cccc1F)CC(=O)N2 (stereo not drawn) | nt | -1.8% | nt | nt | nt | nt
CCOc1cccc(C(=O)Nc2cccc(-c3nnc(-c4ccccc4)o3)c2)c1 | 0.0% | -6.4% | 18.4µM* | 0.2% | 14.6µM* | -72.9*
CCc1cccc(N2C(=O)CS(=O)(=O)C23C(=O)N(Cc2ccc(F)cc2)c2ccc(C)cc23)c1 (stereo not drawn) | nt | -17.2% | 23.1µM* | nt | ? | nt
COc1cc([N+](=O)[O-])cc2cc(C(=O)NC3CCCCCC3)c(=O)oc12 | nt | 14.4% | nt | nt | nt | nt
S=C(NCc1ccncc1)Nc1cc(Cl)cc(Cl)c1 | ? | 17.4% | -16.7% | -19.5% | ? | -54.2*
SMILES | HT1080 IDH1KD tx | ALOX12 inh | DT40 TDP1 no CPT | HT1080NT lethal | TDP1 cell CPT | IL-1B inflam inh
Cc1ccc(C)c(CN2CCC(CNC(=O)Nc3ccc(Br)cc3F)CC2)c1 | ? | -50.6% | ? | 16.4µM* | 10.3µM* | -82.6*
CCN(CC)CCn1c2c(c(SCC(=O)Nc3ccc(F)c(F)c3)nc1=O)CCC2 | -1.2% | -21.1% | 6.7% | -3.6% | -6.0% | -65.9*
CCc1cccc(-n2nnc(S(=O)(=O)c3ccc(OC)cc3)c2C)c1 | nt | -29.1% | ? | nt | -19.0% | nt
CCOc1ccc(NC(=O)c2nn(C)c(=O)c3ccccc23)cc1S(=O)(=O)N(C)C | nt | -1.6% | nt | nt | nt | nt
Cc1oc2cc3oc(=O)c(CCC(=O)NCCCn4ccnc4)c(C)c3cc2c1C | -6.3% | 20.7% | 23.1µM* | -3.7% | ? | -51.6*
CCN(CC)CCCNc1nc2ccccc2c2[nH]c3ccc(OC)cc3c12 | 20.6µM* | 44.7µM* | 2.91µM* | ? | 5.17µM* | -98.1*
Cc1cc(SCC(=O)NC(=O)NC(C)(C)C)nc2ccccc12 | nt | -18.9% | nt | nt | nt | nt
Cc1ccc(S(=O)(=O)NC(=O)Nc2cc(C)ccc2F)cc1 | 4.3% | 0.0% | -5.1% | -1.2% | -0.9% | -2.0
CCCCCN(C(=O)CCC(=O)OCc1ccccc1F)c1c(N)n(CCCC)c(=O)[nH]c1=O | 1.2% | -15.8% | -28.6% | -1.0% | -15.0% | -11.9
O=c1c2ccccc2oc2cc(NCCCN3CCOCC3)ccc12 | -1.3% | -0.9% | ? | -4.2% | ? | -51.5*
CCCCc1ccc(NC(=O)CSc2nc(=O)n(CCN(CC)CC)c3c2CCC3)cc1 | -1.6% | ? | ? | -1.6% | ? | -80.0*
Cc1ccccc1Nc1c(-c2ccc(N3CCOCC3)cc2)nc2ccc(Br)cn12 | nt | -25.3% | 14.6µM* | nt | 11.6µM* | nt
CC(C)c1ccc(/C=N/NC(=O)c2cc(-c3cccc([N+](=O)[O-])c3)n[nH]2)cc1 | 23.1µM* | 88.6% | ? | ? | ? | 13.8
O=C(N/N=C/c1ccccn1)c1sc2ccccc2c1Cl | ? | i | 13µM* | -12.1% | 16.4µM* | 201.8
